# Reference: PubChem BioAssay (Tox21)
# Records with an inconclusive call do not appear. A call without a number means that no potency is given here. Activity calls are given as the source filed them. The call rests on the fitted dose curve.
# Biological target: Progesterone receptor (Homo sapiens) (UniProt P06401)
# Assay: qHTS assay to identify small molecule agonists of the progesterone receptor (PR) signaling pathway (AID 1346784); further: nearly all actives have a fitted effect of over 30% in size
# Settings: PR-UAS-bla HEK293T, beta-lactamase FRET ratio, 16 h; series mostly up to 92.4 µM
# Source text: U.S. Tox21 Program National Center for Advancing Translational Sciences [NCATS] NIH Chemical Genomics Center [NCGC] U.S. Environmental Protection Agency [EPA] National Institutes of Environmental Health Sciences [NIEHS] National Toxicology Program [NTP] U.S. Food and Drug Administration [FDA] […] Endocrine disrupting chemicals (EDCs) and their interactions with steroid hormone receptors like PR causes disruption of normal endocrine function. To identify the compounds that activate PR signaling, a PR-UAS-bla GripTite cell line i.e. PR-UAS-bla HEK 293T (Invitrogen, Carlsbad, CA, USA) containing a beta-lactamase reporter gene under the control of an Upstream Activator Sequence (UAS) was used to screen Tox21 10K compound library.
# Tox21 Assay Protocol Summary: PR-UAS-bla HEK 293T cells were dispensed at 3,000 cells/5 uL of assay medium containing 2% charcoal stripped FBS per well into black wall/clear-bottom 1536-well plates using a Multidrop Combi (ThermoFisher Scientific, Waltham, MA) dispenser. After the assay plates were incubated at a 37C and 5% CO2 for 6hr, 23 nL of compounds dissolved in DMSO, positive controls or DMSO only was transferred to the assay plate by a Pintool station (Kalypsys, San Diego, CA). The plates were incubated at 37C and 5% CO2 for 16hr. Then 1 uL of LiveBLAzer B/G FRET substrate was added using a BioRAPTR FRD (Flying Reagent Dispenser, Aurora Discovery, San Diego, CA). After the plates were incubated at room temperature for 2 hours, fluorescence intensity was measured by an Envision plate reader (PerkinElmer, Shelton, CT).
# Potency means the concentration at half of the fitted maximal effect.
# Sequence of Progesterone receptor (Homo sapiens) (P06401 whole entry, looked up): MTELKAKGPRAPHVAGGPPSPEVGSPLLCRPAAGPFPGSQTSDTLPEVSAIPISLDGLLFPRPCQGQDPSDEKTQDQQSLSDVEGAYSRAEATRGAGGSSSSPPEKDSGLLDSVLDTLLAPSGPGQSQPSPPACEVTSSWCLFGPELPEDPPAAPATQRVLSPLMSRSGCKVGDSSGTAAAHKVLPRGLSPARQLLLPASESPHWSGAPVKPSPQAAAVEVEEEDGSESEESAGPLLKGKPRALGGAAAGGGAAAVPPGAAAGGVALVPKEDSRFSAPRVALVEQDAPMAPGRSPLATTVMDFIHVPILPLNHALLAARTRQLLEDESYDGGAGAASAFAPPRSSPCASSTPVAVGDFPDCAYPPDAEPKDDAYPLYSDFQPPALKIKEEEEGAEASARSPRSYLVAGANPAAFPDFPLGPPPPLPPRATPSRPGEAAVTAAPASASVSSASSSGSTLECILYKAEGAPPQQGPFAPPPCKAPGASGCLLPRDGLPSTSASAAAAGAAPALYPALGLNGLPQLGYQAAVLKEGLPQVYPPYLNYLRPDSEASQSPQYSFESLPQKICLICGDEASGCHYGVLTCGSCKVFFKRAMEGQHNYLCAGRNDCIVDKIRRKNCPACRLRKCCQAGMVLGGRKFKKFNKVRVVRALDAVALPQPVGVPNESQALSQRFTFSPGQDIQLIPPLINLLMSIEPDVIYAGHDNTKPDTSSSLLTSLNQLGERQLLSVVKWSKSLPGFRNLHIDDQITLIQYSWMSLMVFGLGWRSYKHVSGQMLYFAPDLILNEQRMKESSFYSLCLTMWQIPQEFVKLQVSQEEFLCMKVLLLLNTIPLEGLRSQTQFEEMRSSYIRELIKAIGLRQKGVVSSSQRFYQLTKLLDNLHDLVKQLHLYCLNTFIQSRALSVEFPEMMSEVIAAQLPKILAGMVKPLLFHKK
row,Structure (SMILES),Potency
1,O=C(NC(=O)c1cc(F)c(F)cc1Cl)Nc1cc(F)ccc1N1CCC(C(=O)O)CC1,inactive
2,CCCCCCCCP(=O)(O)O,inactive
3,SCc1ccccc1,inactive
4,Nc1cccc2ccccc12,inactive
5,CCCC(C)(COC(N)=O)COC(=O)NC(C)C (stereo not given),inactive
6,C1CCNCC1,inactive
7,O=C(O)C(Cl)(Cl)Br,inactive
8,N#CC1(N=NC2(C#N)CCCCC2)CCCCC1,inactive
9,CCC(C)Cl (stereo not given),inactive
10,CN(C1CCCCC1)C1CCCCC1,inactive
11,COC(=O)Cc1ccccc1,inactive
12,N#CC(C#N)=Cc1ccc(O)c(O)c1,inactive
13,CN(C)N,inactive
14,Cc1ccc(N)c(C)c1,inactive
15,O=C(O)c1ccc(=O)[nH]c1,inactive
16,CCOC(=O)NC(O)C(Cl)(Cl)Cl (stereo not given),inactive
17,O=P(OCC(Br)CBr)(OCC(Br)CBr)OCC(Br)CBr (stereo not given),inactive
18,O=C(O)COc1cc(Cl)c(Cl)cc1Cl,inactive
19,CCOP(=S)(OCC)Oc1ccc(S(C)=O)cc1 (stereo not given),inactive
20,CCC(C)(C)O,inactive

row,Structure (SMILES),Potency
1,CCCCC(CC)CO[N+](=O)[O-] (stereo not given),inactive
2,O=C(O)c1cc(I)cc(I)c1I,inactive
3,CC(C)CCCCCCCOC(=O)c1ccccc1C(=O)OCCCCCCCC(C)C,inactive
4,CCCCCl,inactive
5,C[C@]12CC[C@H]3[C@@H](CCC4=CC(=O)CC[C@@H]43)[C@@H]1CC[C@@H]2OC(=O)CCc1ccccc1,1.5 µM (active)
6,CC(C)CCON=O,inactive
7,CCCC[N+](CCCC)(CCCC)CCCC,inactive
8,CCC1(CC)C(=O)NC(=O)NC1=O,inactive
9,CN1C(=O)CN=C(c2ccccc2)c2cc([N+](=O)[O-])ccc21,inactive
10,CN1CC[C@]23c4c5ccc(O)c4O[C@H]2[C@@H](O)C=C[C@H]3[C@H]1C5,inactive
11,C=CCc1ccc(OC(=O)Cc2ccccc2)c(OC)c1,inactive
12,COc1cc(C[C@@H](C)N)c(OC)cc1Br,inactive
13,CCOC(=O)c1cn2nc(OP(=S)(OCC)OCC)cc2nc1C,inactive
14,CCOC(C(=O)OCCN(C)C)(c1ccccc1)c1ccccc1,inactive
15,COP(=O)(OC)OC(Br)C(Cl)(Cl)Br (stereo not given),inactive
16,CN(C)C(=O)Nc1cccc(OC(=O)NC(C)(C)C)c1,inactive
17,Clc1ccc(Cl)c(Cl)c1,inactive
18,Nc1ccccc1C(=O)OCCc1ccccc1,inactive
19,Nc1ccc2c(c1)Cc1ccccc1-2,inactive
20,C=CC(=O)NC(C)(C)CC(C)=O,inactive
